40 sequences from paper PMC9838217, “Structure of SALL4 zinc finger domain reveals link between AT-rich DNA binding and Okihiro syndrome” can be followed below.

Positions count from the first letter of the chain named.

The first assay deals with T1, SALL4 ZFC4 WT (HT-SELEX) (Mus musculus, UniProt Q8BX22 870-940).
T1 sequence: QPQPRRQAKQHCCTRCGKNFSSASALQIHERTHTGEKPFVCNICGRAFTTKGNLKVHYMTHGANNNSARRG
Description: HT-SELEX; high values mean tight binding. To be noted: protein: recombinant; vector His6-GST; dsDNA, one strand shown. In outline:
(§1)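 Up to 6 cycles of selection were run in triplicate. In each, purified recombinant mouse SALL4 zinc finger cluster 4 (residues 870–940, 1 µg) was incubated with library DNA (1.5 µg first cycle, 200 ng later) in 100 µl of 10 mM Tris–HCl pH 7.5, 50 mM NaCl, poly(dI-dC), DTT for 10 min at room temperature, then complexes were captured on Ni2+ beads, washed and PCR-amplified; final pools were MiSeq-sequenced and scanned for 6-mers. Binding signal is each canonical k-mer's read fraction as fold change versus the initial random library.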
Consider GTCAAC, for which the binding signal was 0.711 ± 0.0163 fold-change vs cycle 0.

Take TAGCGA: the binding signal amounted to 0.54 ± 0.0286 fold-change vs cycle 0.

In the case of AGACAA, the binding signal amounted to 1.15 ± 0.0323 fold-change vs cycle 0.

As for AACGGG, the binding signal worked out at 0.4 ± 0.0225 fold-change vs cycle 0.

As for ATCATC, the binding signal worked out at 1.5 ± 0.034 fold-change vs cycle 0.

As to CAGGGA, the binding signal was 0.492 ± 0.0092 fold-change vs cycle 0.

With GGTTAA, the binding signal came out at 1.23 ± 0.0345 fold-change vs cycle 0.

For the sequence GCATGA, the binding signal turned out to be 0.7 ± 0.0187 fold-change vs cycle 0.

Turning to CTCCTA, the binding signal was determined as 0.926 ± 0.0641 fold-change vs cycle 0.

For ATGCTG, the binding signal is 0.649 ± 0.0321 fold-change vs cycle 0.

As for ACCAGA, the binding signal is 0.795 ± 0.0237 fold-change vs cycle 0.

Take ACAACG: the binding signal stood at 0.592 ± 0.0372 fold-change vs cycle 0.

Turning to CAATTC, the binding signal turned out to be 1.19 ± 0.016 fold-change vs cycle 0.

As for CGTAGC, the binding signal came out at 0.305 ± 0.0314 fold-change vs cycle 0.

As for GACCAA, the binding signal came out at 0.62 ± 0.021 fold-change vs cycle 0.

Consider GTGATA, for which the binding signal amounted to 1.42 ± 0.0582 fold-change vs cycle 0.

For ATCCAG, the binding signal came to 0.851 ± 0.0326 fold-change vs cycle 0.

AAGAGC: the binding signal turned out to be 0.752 ± 0.0601 fold-change vs cycle 0.

Turning to AAGATC, the binding signal is 1.25 ± 0.0866 fold-change vs cycle 0.

As for ACTAGT, the binding signal was 1.33 ± 0.0473 fold-change vs cycle 0.

On to ATTTCG, for which the binding signal was 1.02 ± 0.0756 fold-change vs cycle 0.

For CGTTGA, the binding signal is 0.664 ± 0.053 fold-change vs cycle 0.

With ATACAA, the binding signal came out at 2 ± 0.0726 fold-change vs cycle 0.

Take TGTGAA: the binding signal was found to be 1.23 ± 0.0362 fold-change vs cycle 0.

AGGTCC: the binding signal is 0.419 ± 0.0296 fold-change vs cycle 0.

Turning to GAAGAC, the binding signal worked out at 0.8159 ± 0.00405 fold-change vs cycle 0.

Regarding AACCGG, the binding signal was 0.336 ± 0.0219 fold-change vs cycle 0.

As to CAGAGC, the binding signal turned out to be 0.315 ± 0.0109 fold-change vs cycle 0.

In the case of CAAGAC, the binding signal amounted to 0.74 ± 0.0108 fold-change vs cycle 0.

AAAGCT: the binding signal is 1.01 ± 0.0609 fold-change vs cycle 0.

As for AACACT, the binding signal amounted to 1.28 ± 0.027 fold-change vs cycle 0.

As to ACCAAA, the binding signal came to 1.09 ± 0.0301 fold-change vs cycle 0.

Take GCTCAC: the binding signal stood at 0.361 ± 0.0205 fold-change vs cycle 0.

Take ACTACT: the binding signal was found to be 1.38 ± 0.0657 fold-change vs cycle 0.

On to TTCCAA, for which the binding signal was found to be 1.24 ± 0.0535 fold-change vs cycle 0.

With CTCTCC, the binding signal turned out to be 0.497 ± 0.0273 fold-change vs cycle 0.

As for TACACA, the binding signal stood at 1.21 ± 0.07 fold-change vs cycle 0.

Take CGGAAG: the binding signal is 0.465 ± 0.0113 fold-change vs cycle 0.

Consider ATTTAC, for which the binding signal worked out at 1.95 ± 0.0871 fold-change vs cycle 0.

Regarding CTTAAA, the binding signal was found to be 1.73 ± 0.0848 fold-change vs cycle 0.

The next assay has as its target T2, SALL4 ZFC4 R900W (HT-SELEX) (Mus musculus, UniProt Q8BX22 870-940, R900W).
T2 sequence: T1 sequence with R31W
Description: HT-SELEX; high values mean tight binding. To be noted: protein: recombinant; vector His6-GST; dsDNA, one strand shown. In outline: as §1
For the sequence GTCAAC, the binding signal amounted to 0.867 ± 0.00955 fold-change vs cycle 0.

Regarding TAGCGA, the binding signal is 0.613 ± 0.0291 fold-change vs cycle 0.

For the sequence AGACAA, the binding signal came out at 1.28 ± 0.0792 fold-change vs cycle 0.

In the case of AACGGG, the binding signal was 0.466 ± 0.0176 fold-change vs cycle 0.

Regarding ATCATC, the binding signal was found to be 1.56 ± 0.0669 fold-change vs cycle 0.

In the case of CAGGGA, the binding signal was determined as 0.57 ± 0.0327 fold-change vs cycle 0.

Regarding GGTTAA, the binding signal was 1.4 ± 0.0959 fold-change vs cycle 0.

For the sequence GCATGA, the binding signal came out at 0.753 ± 0.0226 fold-change vs cycle 0.

Regarding CTCCTA, the binding signal worked out at 1.07 ± 0.0219 fold-change vs cycle 0.

Consider ATGCTG, for which the binding signal came out at 0.712 ± 0.0351 fold-change vs cycle 0.

Regarding ACCAGA, the binding signal worked out at 0.921 ± 0.0435 fold-change vs cycle 0.

Regarding ACAACG, the binding signal was determined as 0.676 ± 0.029 fold-change vs cycle 0.

As to CAATTC, the binding signal is 1.29 ± 0.063 fold-change vs cycle 0.

On to CGTAGC, for which the binding signal is 0.356 ± 0.00868 fold-change vs cycle 0.

Take GACCAA: the binding signal came out at 0.733 ± 0.0369 fold-change vs cycle 0.

Turning to GTGATA, the binding signal was 1.47 ± 0.0649 fold-change vs cycle 0.

On to ATCCAG, for which the binding signal worked out at 0.955 ± 0.027 fold-change vs cycle 0.

Consider AAGAGC, for which the binding signal stood at 0.917 ± 0.0813 fold-change vs cycle 0.

In the case of AAGATC, the binding signal worked out at 1.42 ± 0.0452 fold-change vs cycle 0.

Regarding ACTAGT, the binding signal was found to be 1.52 ± 0.0779 fold-change vs cycle 0.

ATTTCG: the binding signal was 0.985 ± 0.0219 fold-change vs cycle 0.

As for CGTTGA, the binding signal was 0.763 ± 0.00493 fold-change vs cycle 0.

ATACAA: the binding signal came to 1.98 ± 0.0733 fold-change vs cycle 0.

Take TGTGAA: the binding signal is 1.38 ± 0.0419 fold-change vs cycle 0.

With AGGTCC, the binding signal was 0.53 ± 0.0164 fold-change vs cycle 0.

With GAAGAC, the binding signal came to 0.962 ± 0.00987 fold-change vs cycle 0.

On to AACCGG, for which the binding signal turned out to be 0.391 ± 0.0169 fold-change vs cycle 0.

Consider CAGAGC, for which the binding signal came out at 0.382 ± 0.0231 fold-change vs cycle 0.

As for CAAGAC, the binding signal came out at 0.856 ± 0.0182 fold-change vs cycle 0.

Turning to AAAGCT, the binding signal is 1.13 ± 0.0411 fold-change vs cycle 0.

In the case of AACACT, the binding signal came to 1.39 ± 0.0403 fold-change vs cycle 0.

ACCAAA: the binding signal was determined as 1.17 ± 0.0218 fold-change vs cycle 0.

As to GCTCAC, the binding signal was found to be 0.415 ± 0.0136 fold-change vs cycle 0.

On to ACTACT, for which the binding signal is 1.52 ± 0.107 fold-change vs cycle 0.

Turning to TTCCAA, the binding signal was found to be 1.32 ± 0.0456 fold-change vs cycle 0.

As for CTCTCC, the binding signal is 0.603 ± 0.0441 fold-change vs cycle 0.

On to TACACA, for which the binding signal was found to be 1.3 ± 0.0721 fold-change vs cycle 0.

On to CGGAAG, for which the binding signal was found to be 0.58 ± 0.0281 fold-change vs cycle 0.

Take ATTTAC: the binding signal worked out at 1.9 ± 0.0674 fold-change vs cycle 0.

As to CTTAAA, the binding signal amounted to 1.87 ± 0.112 fold-change vs cycle 0.

For another assay, the target named is T3, SALL4 ZFC4 G921D (HT-SELEX) (Mus musculus, UniProt Q8BX22 870-940, G921D).
T3 sequence: T1 sequence with G52D
Description: HT-SELEX; high values mean tight binding. To be noted: protein: recombinant; vector His6-GST; dsDNA, one strand shown. In outline: as §1
With GTCAAC, the binding signal came to 0.934 ± 0.0287 fold-change vs cycle 0.

In the case of TAGCGA, the binding signal amounted to 0.72 ± 0.0193 fold-change vs cycle 0.

With AGACAA, the binding signal is 1.26 ± 0.0604 fold-change vs cycle 0.

Turning to AACGGG, the binding signal is 0.54 ± 0.0483 fold-change vs cycle 0.

For ATCATC, the binding signal was 1.49 ± 0.0918 fold-change vs cycle 0.

For CAGGGA, the binding signal stood at 0.629 ± 0.0495 fold-change vs cycle 0.

Regarding GGTTAA, the binding signal was determined as 1.3 ± 0.0896 fold-change vs cycle 0.

For the sequence GCATGA, the binding signal came to 0.824 ± 0.0395 fold-change vs cycle 0.

For the sequence CTCCTA, the binding signal worked out at 1.05 ± 0.0362 fold-change vs cycle 0.

Consider ATGCTG, for which the binding signal is 0.801 ± 0.0529 fold-change vs cycle 0.

Turning to ACCAGA, the binding signal came out at 0.947 ± 0.0126 fold-change vs cycle 0.

As to ACAACG, the binding signal amounted to 0.769 ± 0.0401 fold-change vs cycle 0.

Take CAATTC: the binding signal turned out to be 1.25 ± 0.0527 fold-change vs cycle 0.

For CGTAGC, the binding signal came out at 0.479 ± 0.0718 fold-change vs cycle 0.

As to GACCAA, the binding signal stood at 0.845 ± 0.0391 fold-change vs cycle 0.

Turning to GTGATA, the binding signal amounted to 1.39 ± 0.0928 fold-change vs cycle 0.

For the sequence ATCCAG, the binding signal came out at 0.988 ± 0.0337 fold-change vs cycle 0.

Consider AAGAGC, for which the binding signal was determined as 1.02 ± 0.0502 fold-change vs cycle 0.

As for AAGATC, the binding signal amounted to 1.44 ± 0.0439 fold-change vs cycle 0.

In the case of ACTAGT, the binding signal turned out to be 1.37 ± 0.106 fold-change vs cycle 0.

Turning to ATTTCG, the binding signal came to 1.06 ± 0.0262 fold-change vs cycle 0.

Turning to CGTTGA, the binding signal amounted to 0.839 ± 0.0136 fold-change vs cycle 0.

As to ATACAA, the binding signal turned out to be 1.76 ± 0.0991 fold-change vs cycle 0.

With TGTGAA, the binding signal stood at 1.29 ± 0.0621 fold-change vs cycle 0.

For the sequence AGGTCC, the binding signal is 0.632 ± 0.0514 fold-change vs cycle 0.

Consider GAAGAC, for which the binding signal was 0.993 ± 0.0221 fold-change vs cycle 0.

Turning to AACCGG, the binding signal amounted to 0.498 ± 0.0509 fold-change vs cycle 0.

CAGAGC: the binding signal is 0.524 ± 0.0543 fold-change vs cycle 0.

Take CAAGAC: the binding signal was 0.905 ± 0.036 fold-change vs cycle 0.

On to AAAGCT, for which the binding signal was found to be 1.17 ± 0.0323 fold-change vs cycle 0.

In the case of AACACT, the binding signal is 1.33 ± 0.0261 fold-change vs cycle 0.

Regarding ACCAAA, the binding signal was 1.18 ± 0.044 fold-change vs cycle 0.

In the case of GCTCAC, the binding signal amounted to 0.554 ± 0.021 fold-change vs cycle 0.

Consider ACTACT, for which the binding signal worked out at 1.43 ± 0.121 fold-change vs cycle 0.

With TTCCAA, the binding signal came out at 1.29 ± 0.0721 fold-change vs cycle 0.

Turning to CTCTCC, the binding signal amounted to 0.672 ± 0.0341 fold-change vs cycle 0.

As for TACACA, the binding signal was determined as 1.29 ± 0.0617 fold-change vs cycle 0.

For CGGAAG, the binding signal is 0.707 ± 0.0759 fold-change vs cycle 0.

As to ATTTAC, the binding signal is 1.69 ± 0.111 fold-change vs cycle 0.

For the sequence CTTAAA, the binding signal amounted to 1.65 ± 0.165 fold-change vs cycle 0.
